The whole screen tested about 230,000 compounds, of which about 310 (0.13%) were called active. Another 2% or so got no clear call; they are omitted. Shown is part of a subset that was picked to be rich in actives. A call without a number means that no potency is given here. A number with no mark means an inactive call. The call rests on the fitted dose curve; in most records, active means well fitted activation curve with a large enough effect; inconclusive means small, poorly fitted or top-dose-only effect; inactive means no such curve, though single readings can be large or run the other way.
Experiment: qHTS Multiplex Assay to Identify Dual Action Probes in a Cell Model of Huntington: Cytoprotection (ATP); further: nearly all actives have a fitted effect of over 45% in size;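 on cytoprotection (ATP increase): toxic huntingtin expression switched on by the ecdysone agonist tebufenozide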
Settings: PC12 HTT-Q103 induced, ATP luminescence, 40 h; series mostly up to 56.4 µM
From the text: NIH Chemical Genomics Center [NCGC]
NIH Molecular Libraries Probe Production centers Network [MLPCN]
Assay Submitter (PI): Wei Zheng
Huntington's disease is a neurodegenerative disorder caused by a trinucleotide repeat expansion in Exon 1 of the Huntingtin gene. The CAG trinucleotide encodes glutamine and polyglutamine expansions cause cell death in selective areas of the brain. Huntington polyglutamine repeats have the tendency to form aggregates which are observable in later stages of the disease. The exact nature of the aggregates, whether toxic, protective, or insignificant, is unclear.
A stable PC12 cell line containing a gene fusion of Exon 1 of the Huntingtin gene linked to GFP under the control of the inducible ecdysone promoter were used as the cell-based model of Huntington Disease for high throughput screening. Exon 1 of the Huntingtin gene contained an expansion of 103 polyglutamines (Q103) which, when expressed, caused cell death and distinct, bright GFP aggregates. The amount of cell death and the size and intensity of GFP aggregates increased over time and induction level. The cell death were quantified with a measurement of ATP content in the cells. A maximal 40-50% of cell death was observed when the Huntington gene was induced in this cell line.
We optimized this assay in a homogeneous 1536 well format. A quantitative high throughput screen (qHTS) was conducted on the PC12 cells which were induced to express the toxic fusion construct. Small molecules which prevented cell death were identified by using a luminescent ATP quantification method (Perkin Elmer's ATPlite).
PC12 cells stably containing a construct with an ecdysone inducible promoter expressing GFP fused to the exon 1 of HTTQ103 (Huntington protein which containing a 103 ployglutamine expansion) were used.
NCGC Assay Protocol Summary:
Sequence, Parameter, Description
1, Reagent, 5 uL 1500 cells/well 1536 TC treated White clear bottom plate
2, Compound, 23 nL Tebufenozide inducer (100 nM final) to all columns
3, Compound, 23 nL 40 uM to 0.5 nM Libraries
5, Reagent, 5 ul ATPLite cell death assay reagent
6, Detector, 4 sec integration with a Viewlux Luminescent
Media consisted of phenol red free DMEM + 5% equine serum (Hyclone # SH30072.03 ), 5% supplemented Bovine Calf Serum (Hyclone # SH30074.03 ), 1x pen/strep, no G418
Control columns: 1 = DMSO, 2= 2 uM teb dilns (1:1), 4 = 100 nM Teb inducer. Sample columns received 100 nM Teb.
Potency means the concentration at half of the fitted maximal effect.

| SMILES | cytoprotection (ATP increase) | Potency |
| --- | --- | --- |
| C/C=C/C=N/NC(=O)c1ccncc1 | inactive |  |
| N#Cc1ccc(-c2nc3cc(C#N)c(C#N)cc3nc2-c2ccccc2)cc1C#N |  | 2.82 µM (active) |
| CCOC(=O)C1CSC(CC(=O)Nc2ccc(OCC)cc2)C(=O)N1 (stereo not given) | 0.901% [at 10 µM] |  |
| COC(=O)CCCC1=CC2=CC(=O)C(C)(OC(=O)c3cccs3)C(=O)C2=CN1c1ccc(CO)cc1 (stereo not given) | -11% [at 10 µM] |  |
| CCNC(=O)COC(=O)/C=C/c1c(C)nn(Cc2cccc(OC)c2)c1Cl | inactive |  |
| COC(=O)C(C(=O)OC)C1c2ccccc2C=C(C2CC2)N1C(=O)OC (stereo not given) | inactive |  |
| COc1ccc(-c2[nH]nc(-c3ccccc3)c2-c2nc3ccccc3[nH]2)cc1 | inactive |  |
| CC1(C)O[C@@H]2C[C@@H]3[C@H]4C[C@@H](F)C5=CC(=O)C=C[C@]5(C)[C@@]4(F)[C@@H](O)C[C@]3(C)[C@]2(C(=O)CO)O1 | inactive |  |
| CC(=O)N(CC(O)CO)c1c(I)c(C(=O)NCC(O)CO)c(I)c(C(=O)NCC(O)CO)c1I (stereo not given) | inactive |  |
| C=CCN1c2ccccc2[C@]23C[C@@H](C(=O)OC)N(S(=O)(=O)c4ccc([N+](=O)[O-])cc4)C2=NC(C(=O)OC)=C(C(=O)OC)[C@H]13 | -23.4% [at 10 µM] |  |
| CCOC(=O)c1c(NC(=O)CSc2nnc(CNc3ccc(C)cc3C)o2)sc(C)c1C | 33% [at 10 µM] |  |
| N#Cc1ccc(-c2ccc(F)cc2)nc1Sc1ccccc1 | inactive |  |
| COc1ccc(-c2c(C)cc3oc(=O)cc(-c4ccccc4)c3c2C)cc1F | inactive |  |
| COc1ccc2c(c1)O[C@@H](c1ccc3c(c1)OCO3)[C@H](OC(=O)NCc1ccco1)C2=O | inactive |  |
| C[C@@H]1C(c2ccc(F)cc2)=NN(c2ccc(Br)cc2)[C@H]1C(=O)N1CCOC1=O | inactive |  |
| CCCCC/C=C\CC1OC1CCCCCCCC(=O)O (stereo not given) | inactive |  |
| CCCCCCCC/C=C\CCCCCCCC(=O)OC[C@H](CO)OC(C)=O | inactive |  |
| CCCCS(=O)(=O)N1C2=NC(C(=O)OC)=C(C(=O)OC)[C@@H]3N(Cc4ccccc4)c4ccccc4[C@]23C[C@H]1C(=O)OC | 21.8% [at 10 µM] |  |
| COc1ccc(-c2nc3c(c4c2C[C@H](c2ccccc2)OC4)CN(S(=O)(=O)c2c(C)noc2C)CC3)c(C)c1 | -10% [at 10 µM] |  |
| CCCCC/C=C\C/C=C\CCCCCCCCCC(N)=O | inactive |  |

| SMILES | cytoprotection (ATP increase) | Potency |
| --- | --- | --- |
| CCNc1nc(NC(C)C)nc(OCCOC(=O)c2ccccc2)n1 | -7.6% [at 10 µM] |  |
| Cc1ccc(NC(=O)O[C@@H]2C(=O)c3cc(Br)ccc3O[C@H]2c2ccc3c(c2)OCO3)cc1Br | inactive |  |
| CC(O)[C@@H](N)C(=O)O (stereo not given in full) | inactive |  |
| C=CC1=C2C=C(C3CC3)N(CC(C)C)C=C2C(=O)C(C)(OC(=O)c2ccco2)C1=O (stereo not given) | -19.6% [at 10 µM] |  |
| CC(C)(CNC(=O)c1ccc(Cl)c(S(=O)(=O)N2CCc3ccccc3C2)c1)N1CCOCC1 | inactive |  |
| Cc1cccc(C)c1NC(=O)NC1=CCCN1C | inactive |  |
| CCCN(CCc1ccccc1)C1CCc2c(O)cccc2C1 (stereo not given) | inactive |  |
| CC(C)(Oc1ccc(C2CC2(Cl)Cl)cc1)C(=O)O (stereo not given) | inactive |  |
| CC(=O)c1cnn(-c2cc(Oc3ccc(F)cc3)ncn2)c1C | inactive |  |
| CCn1c(C(C)C)n[nH]c1=S | inactive |  |
| CCCCC/C=C\C/C=C\CCCCCCCCCC(=O)O | inactive |  |
| CC(=O)N1CCN(CC(=O)Nc2ccc(SC(F)F)cc2)CC1 |  | 5.62 µM (active) |
| COc1ccc(-c2nc(-c3ccccc3)oc2Nc2ccc3ccccc3c2)cc1 | inactive |  |
| C=CCNC(=O)c1ccc2c3n(nc2c1)-c1ccc(C)cc1CO3 | -15% [at 10 µM] |  |
| CCCCCCCC1=Cc2ccc(F)cc2C(C(C(=O)OC)C(=O)OC)N1C(=O)OC (stereo not given) | inactive |  |
| C=CCOC(=O)NC(c1ccc(F)c(F)c1)C(C(=O)COC)C(=O)OC (stereo not given) | inactive |  |
| CCCCc1nnc(NC(=O)CSc2nc(N)cc(=O)[nH]2)s1 |  | 3.16 µM (active) |
| C[C@H]1Cc2c(COc3ccccc3)nc3c(c2CO1)CN(C(=O)NCc1ccco1)CC3 | 9.12% [at 10 µM] |  |
| COC(C)C(C(=O)OCC1=CCN2CC[C@H](O)[C@@H]12)C(C)C (stereo not given in full) | inactive |  |
| COc1ccc(-c2nc(-c3ccccc3)no2)c(OC)c1 |  | 5.62 µM (active) |

| SMILES | cytoprotection (ATP increase) | Potency |
| --- | --- | --- |
| COCCCNC(=O)Cn1cc(/C=C(\C#N)C(=O)N2CCN(c3ccccc3)CC2)c2ccccc21 | 1.65% [at 10 µM] |  |
| CCC(C)[C@@H](N)C(=O)O (stereo not given in full) | inactive |  |
| CCN1C(=O)N[C@@H](c2ccccc2)C(C(=O)OC)=C1C | -11.9% [at 10 µM] |  |
| C[C@H]1Cc2c(COc3ccccc3)nc3c(c2CO1)CN(C(=O)Nc1cccc(C#N)c1)CC3 | -20.7% [at 10 µM] |  |
| CC(C)(C)OC(=O)NCCCC1=CC2=CC(=O)C(C)(OC(=O)c3ccco3)C(=O)C2=CO1 (stereo not given) | inactive |  |
| C/C(Nc1ccc2oc(=O)ccc2c1)=C1/C(=O)CC2[C@@H]1C2(C)C (stereo not given in full) | inactive |  |
| CC/C=C\C/C=C\C/C=C\C/C=C\C/C=C\C/C=C\CCC(=O)NCCc1ccc(O)c(O)c1 | inactive |  |
| CCOC(=O)C1CCCN(C(=O)c2cccc(S(=O)(=O)N3CCOCC3)c2)C1 (stereo not given) | 21.6% [at 10 µM] |  |
| CCOC(=O)C1=C(C)c2ccccc2OC1(C)C(=O)OCC (stereo not given) | inactive |  |
| O=P(O)(O)OC[C@H](O)CO | inactive |  |
| CC(C)=CCC[C@]1(C)[C@@H](CC=C(C)C)C[C@@]2(CC=C(C)C)C(=O)[C@]1(C(=O)C(C)C)C(=O)C(CC=C(C)C)=C2O | inactive |  |
| CC(C)c1cnc(NC(=O)Cc2ccccc2)s1 | inactive |  |
| CCN1C(=O)N[C@@H](c2ccccc2)[C@H](C(C)=O)[C@H]1C | -16.1% [at 10 µM] |  |
| CC(C)C1=CC2=CC[C@H]3[C@](C)(C(=O)O)CCC[C@]3(C)C2CC1 (stereo not given in full) | inactive |  |
| OCC(CO)NC1C[C@](O)(CO)[C@@H](O)[C@H](O)[C@H]1O (stereo not given in full) | inactive |  |
| C=C(C)C(=O)c1ccc(F)cc1 | inactive |  |
| O=C(O)C1CCCN(CCC=C(c2ccccc2)c2ccccc2)C1 (stereo not given) | inactive |  |
| N#Cc1c(-c2ccc(F)cc2)nc(-c2ccccc2)[nH]c1=O | inactive |  |
| CCOC(=O)N1CCN(CC(=O)Nc2ccc(F)cc2)CC1 | -4.62% [at 10 µM] |  |
| CCCCc1nnc(NC(=O)CSc2nc(C)cc(=O)[nH]2)s1 | inactive |  |

Source: PubChem BioAssay AID1471 (National Center for Advancing Translational Sciences (NCATS), 2008)
